Consider 26 molecules from paper PMC12136788.

Residue numbers refer to the chain shown, from its start. Over roughly 24,000 sequences, “enrichment r” has its median near 0.99; the highest 2% begin near 3.7. The list comes from a sample in which the highest values are over-represented; it also holds similar and randomly drawn sequences.

B1: 28740388_28740508_4059_3pUTR_ENSMUSG00000048271_ENSMUST00000114884|mouse|control|control (ssRNA)
RNA: GGGAGUUCUACAGUCCGACGAUCUUUGAGCUGGUAACAUUCUUUCCUGAAUCUAAAACUCUGUGACCAAUCACAUAGCAGGAUCACGAAGAACAAGGUCUACAUGCAUUAUAAGCACUCGGAAACAAAAGAACACGAGAACAGCAACAGAGGAUUGAGCAUCA
B2: chr7:149068622:149068623:-_ENSMUSG00000025139_ENSMUST00000001950|mus_hu|mus_mus_mus_hu_False|58_98 (ssRNA)
RNA: GGGAGUUCUACAGUCCGACGAUCGUGAGGCCUCUGAGUGAGGUUCCUGGUCUGUCCUGGGUUAGAGUUGUUAAUAUCACUAAGUGGACCAUCUAGAACGUUCCAGUCCCGCCUGACACCUUCAUUCCCAAUGGAGAAGAAAUCCAACAGAGGAUUGAGCAUCA
B3: chr14:21343309:21343310:-_ENSMUSG00000021816_ENSMUST00000161445|mus_hu|motif|central (ssRNA)
RNA: GGGAGUUCUACAGUCCGACGAUCAGGAUCGGACCAUAACAAGUCACACAUUGGUCCAAAUGCAGGUGGCUCUUUGAAUCGGUCGGAUCUCCUAAUAUCAUCCAGUGUGUGUAUUUCUGGUGAAAGUCCACCAUGAACACAAAGCAACAGAGGAUUGAGCAUCA
B4: chr1:78194255:78194256:-_ENSG00000077254_ENST00000357428|hu_mus|motif|central (ssRNA)
RNA: GGGAGUUCUACAGUCCGACGAUCAUUGCUGUCCUCAGGAAAGCCUUUGGAGCCACUCUCAUUUUCUGCUUUCUCGCUGCUGCGGCAAGACUCGCACGACUGAAAAUCCACAUCUGACUGGCUCUUCUCUUCCUCCACCGUCUCCAACAGAGGAUUGAGCAUCA
B5: chr7:128503047:128503048:+_ENSG00000128524_ENST00000249289|hu_mus|FALSE|FALSE (ssRNA)
RNA: GGGAGUUCUACAGUCCGACGAUCGGUGGUAUCCUUCUCCACUACCAGGAAAUUAGGGUGGCGGUUCUUGUUUAGCUCCCCUAUGCCGCCCAACAGGAAACCAGUCACCGUGUCCUCGUCUCCAAUCACCGCGAUUAGCUUACCCAACAGAGGAUUGAGCAUCA
B6: chr1:58468927:58468928:-_ENSMUSG00000026034_ENSMUST00000148330|mus_mus|mus_mus_mus_hu_False|18_78 (ssRNA)
RNA: GGGAGUUCUACAGUCCGACGAUCAAUUACUGAAAAAGAUGUUCAUUACCUUAGCUAGGCCAUGUAUGAACCAAAUUACCCAAACAAAAUAAACAUGGCAAUAUAAAAAUGUUAAGAAAAUAACUUACUGUACAAAAUAACUUACAACAGAGGAUUGAGCAUCA
B7: chr1:66485654:66485655:+_ENSMUSG00000015222_ENSMUST00000024639|mus_mus|motif|central (ssRNA)
RNA: GGGAGUUCUACAGUCCGACGAUCAAUUUUUUAUAUAAAAUUGUAACAAUUACUACAGUUGGGGGAUGAAAUUAUUUCUCGGUGGUUUGUAAAGAAUGAAUAUGACACCUGCUCAGAGCCCACUCCUGCCAAGAGCUCAUGCCUCAACAGAGGAUUGAGCAUCA
B8: chrX:17854524:17854525:+_ENSMUSG00000037369_ENSMUST00000044484|mus_hu|motif|central (ssRNA)
RNA: GGGAGUUCUACAGUCCGACGAUCUCGUGAAUUACUCUCAUUAGUGACAAAAAGCAGAUCAAAAACCUCCACUUCACAAAUGCGGCAGUAAUGAGCUGGUUCUUCUUUUGUCCGCCCAUGCCAUAUAAUCUCUUUUCCUGCAGCCAACAGAGGAUUGAGCAUCA
B9: chr14:48151594:48151595:+_ENSMUSG00000037536_ENSMUST00000168833|mus_mus|FALSE|FALSE (ssRNA)
RNA: GGGAGUUCUACAGUCCGACGAUCAUUGAAGUUUUUUUAAAAAAUUUUUAACCAGACAAAAGGAUGCACAACAUUUUAAUCUAUUAUAUGAUAUUGUCUUAUUCUGUGGUGAUUAUGUUUAGUCAGCUGUUCAUAAUAUACAAUCAACAGAGGAUUGAGCAUCA
B10: chr10:117127018:117127019:-_ENSMUSG00000020184_ENSMUST00000020408|mus_hu|FALSE|FALSE (ssRNA)
RNA: GGGAGUUCUACAGUCCGACGAUCAACAGAGCAAGACUCGGUCUCAAAAAAAAUAAUAAGUUACAUUUAAAUGUCAUAUACAUAUUUAAGAAAAAAAAAAACCAAGUACUUCUCAUUUAAGACAGAGUAGAAAUUAUUUAAAAUCAACAGAGGAUUGAGCAUCA
B11: chr1:66485654:66485655:+_ENSMUSG00000015222_ENSMUST00000024639|mus_mus|FALSE|FALSE (ssRNA)
RNA: B7 RNA with G80U, G81A
B12: chr1:58468927:58468928:-_ENSMUSG00000026034_ENSMUST00000148330|mus_mus|mus_mus_mus_hu_False|58_78 (ssRNA)
RNA: B6 RNA with C78U, C80U, C84A, A118U, A119U, A122C, C123A, U124A, U125A, A126G
B13: chr14:62214197:62214198:+_ENSG00000100644_ENST00000337138|hu_hu|FALSE|FALSE (ssRNA)
RNA: GGGAGUUCUACAGUCCGACGAUCAGCAUUAUUAUUUAUGUAAAAUGUGAAAAAAAAGGUGUAAAAAUUUUUCAACUGCCUAUGAUCAUGAUGAAAGGUUACUGCCUUCUUACAAAAAUUAUAUUGGCAUCUUCUUAAAAAUAACAACAGAGGAUUGAGCAUCA
B14: 30669026_30669146_122_CDS_ENSG00000108666_ENST00000577809|human|control|control (ssRNA)
RNA: GGGAGUUCUACAGUCCGACGAUCGCGAUAGCUGUAAAGACAGUAGUGGCUGCUGGACGGCGGCUCGAGUCUCCGCUCCUCGGCUGAGCCUCCCUCUUCGCUGCUCUCUAGUUCCUUUUCAUCUCCAUCCAUCGACUCCUGCAACAACAGAGGAUUGAGCAUCA
B15: 23382874_23385586_565_CDS_ENSMUSG00000026158_ENSMUST00000027343|mouse|control|control (ssRNA)
RNA: GGGAGUUCUACAGUCCGACGAUCUUCUCUCAGGGGGAAAAGCCAUUGGAUGUACGUGUGGUUGUGCUCCAGCUUCUCGUAGUCCCCUUUCCACUUAUUUAGAACCUCUUCAAUGUAAACACCAUCCGGCUUAAAUGGAAUUUUCAACAGAGGAUUGAGCAUCA
B16: chr1:39494447:39494448:+_ENSG00000168653_ENST00000372967|hu_mus|hu_hu_hu_mus_False|58_68 (ssRNA)
RNA: GGGAGUUCUACAGUCCGACGAUCGCACCGAGCGGCGUUCUUAUAGGGCUGUUCUGCGCUUAGGAACGUCAACCAUCGAUCUAUGUUGAUGCCCAGCUUUUUCUGUAUGUCAAGGAAAGGCAUGGCUCUGCAGUGCCCUUGUCACAACAGAGGAUUGAGCAUCA
B17: chr3:179287964:179287965:+_ENSG00000136518_ENST00000429709|hu_hu|hu_hu_hu_mus_True|38_38 (ssRNA)
RNA: GGGAGUUCUACAGUCCGACGAUCCUUGAGUGGUGAGAUGGCCUCCAUGUUCUCCCUGGGCACGCGGAGGGCAUUGGUGUCUAUGUAGUAGGUGGGCCCGCCUUGUUUGCCUUUGUCACCAUCAAUCUCCAUCAUUGUACUUCCCAACAGAGGAUUGAGCAUCA
B18: chr1:58468927:58468928:-_ENSMUSG00000026034_ENSMUST00000148330|mus_mus|mus_mus_mus_hu_False|18_88 (ssRNA)
RNA: GGGAGUUCUACAGUCCGACGAUCAAUUACUGAAAAAGAUGUUCAUUUAUUUGGUUUUGUACUUAAUGAACCAAAUUACCCAAACAAAAUAAACAUGGCAAUAUAAAAAUGUUAAGAAAAUAACUUACUGUACAAAAUAACUUACAACAGAGGAUUGAGCAUCA
B19: chr1:58468927:58468928:-_ENSMUSG00000026034_ENSMUST00000148330|mus_hu|FALSE|FALSE (ssRNA)
RNA: GGGAGUUCUACAGUCCGACGAUCAAUUACUGAAAAAGAUGUUCAUUACCUUAGCUAUGUACUUAAUGAACCAAAUUACCCAAACAAAAUAAACAUGGCAAUAUAAAAAUGUUAAGAAUUUACAAAGCUGUACAAAAUAACUUACAACAGAGGAUUGAGCAUCA
B20: chr1:185277986:185277987:-_ENSG00000116679_ENST00000392007|hu_mus|FALSE|FALSE (ssRNA)
RNA: GGGAGUUCUACAGUCCGACGAUCCUGCUUGACUCGGUCCAUCUUCAGCUUCUUGGCUGCAGAAUAAACAUCUUUUACUAAUUCCUUAUCAGCUUUCAACUGAGCCGUGUAUGCAUAAUUCAGCAAGACUUCAACAGCUUCUGGCAACAGAGGAUUGAGCAUCA
B21: chr13:100194382:100194383:-_ENSMUSG00000052727_ENSMUST00000064762|mus_mus|FALSE|FALSE (ssRNA)
RNA: GGGAGUUCUACAGUCCGACGAUCUCCUGUAAAUGAAAACAUUUGUUAAAAAGUUCAUCUAUGAAAAGUUCUCGAGUAGCUAAAAAAAAAAAAAAAAAAAAAAAAAAUCUUCUGUACAUGUGUUCCCAUGUGUUGAAAUUAAUGCAACAGAGGAUUGAGCAUCA
B22: chr4:54876292:54876293:-_ENSG00000109220_ENST00000263921|perfect_dup|motif|central (ssRNA)
RNA: GGGAGUUCUACAGUCCGACGAUCCUAUAAAUAAAGUAAAUGCUAAUCUGGUCGAAAAAUCGGUGUCUUUGGUAAAAAUUCGGUGAGGAUGACAUAUUCCAUCAUGUUAUUCGUUUCACAUUUCCUUUUGCUCAGUCUCCAAUGCAACAGAGGAUUGAGCAUCA
B23: chr13:100194382:100194383:-_ENSMUSG00000052727_ENSMUST00000064762|mus_mus|motif|central (ssRNA)
RNA: B21 RNA with U80G, A81G
B24: chr15:80390846:80390847:+_ENSG00000086666_ENST00000559775|hu_hu|FALSE|FALSE (ssRNA)
RNA: GGGAGUUCUACAGUCCGACGAUCCUGUCCUGUAUCUUGAGACAGACAUUAGCUUUCUGCCUUCCCUAUUCUCAUAAGCAGCUACUUAAAAGUUUUGAAUUUUAUGCAAGAAAACAUUUUAAAGCCUUCUGUGUUUUACUGCAGCAACAGAGGAUUGAGCAUCA
B25: chr11:57926588:57926589:+_ENSMUSG00000020515_ENSMUST00000020822|mus_hu|FALSE|FALSE (ssRNA)
RNA: GGGAGUUCUACAGUCCGACGAUCGUCAAUCCCUUCCUCUUCAUGCUUCUGAAACUGUAGUCCUGAGUUAGCAAGGAGAUCUAUGGAAUCCUGGGAGUACAUGUCCUCUGUAAGGUUAAAUUUGAAAUUGAACUGCCAAGUAUUCAACAGAGGAUUGAGCAUCA
B26: chr13:100194382:100194383:-_ENSMUSG00000052727_ENSMUST00000064762|mus_hu|FALSE|FALSE (ssRNA)
RNA: GGGAGUUCUACAGUCCGACGAUCUCCUGUAAAUGAAAACAUUUGUUAAAAAGUUCAUCUAUGAAAAGUUCUCACAUAUCUUAAAAAAAAAAUUCUUCUGUACACUUGUUCCCAUAAUUAUGUUGAAAUUAAUGGAAAAUUUAACAACAGAGGAUUGAGCAUCA

The target in the assay is T1, UNK ZnF1-3 (human, UniProt Q9C0B0 31-174).
T1 sequence: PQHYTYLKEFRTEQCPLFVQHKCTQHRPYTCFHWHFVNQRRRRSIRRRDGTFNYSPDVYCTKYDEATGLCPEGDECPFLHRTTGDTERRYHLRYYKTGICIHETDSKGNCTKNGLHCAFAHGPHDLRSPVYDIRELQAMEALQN
As to the kind of experiment: nsRBNS (natural sequence RNA bind-n-seq); RBNS binding buffer (assumed for nsRBNS): 25 mM Tris pH 7.5, 150 mM KCl, 3 mM MgCl2, 0.01% Triton X-100, 500 ug/ml BSA, 20 U/ml SUPERase-In, 4 C; UNK is unkempt and MSI1 is Musashi-1; names of the RNAs are library labels; protein concentration not given here; high values mean tight binding.
B1 returned a binding signal of 1.22 enrichment R.

The molecule B2 gave a binding signal of 0.755 enrichment R.

In turn, B3 registered a binding signal of 0.921 enrichment R.

As to B4, the binding signal worked out at 0.703 enrichment R.

Regarding B5, the binding signal came to 0.494 enrichment R.

As to B6, the binding signal is 1.35 enrichment R.

As for B7, the binding signal was found to be 4.27 enrichment R.

As to B8, the binding signal was 0.845 enrichment R.

B9: the binding signal came out at 3.47 enrichment R.

For the molecule B10, the binding signal worked out at 18 enrichment R.

As for B11, the binding signal came to 2.92 enrichment R.

With B12, the binding signal was determined as 3.96 enrichment R.

In turn, B13 returned a binding signal of 29 enrichment R.

In the case of B14, the binding signal turned out to be 0.51 enrichment R.

For B15, the binding signal was found to be 0.65 enrichment R.

The molecule B16 gave a binding signal of 0.515 enrichment R.

With B17, the binding signal turned out to be 0.571 enrichment R.

For the molecule B18, the binding signal is 6.29 enrichment R.

The molecule B19 had a binding signal of 1.24 enrichment R.

B20: the binding signal is 0.806 enrichment R.

On to B21, for which the binding signal amounted to 5.73 enrichment R.

B22: the binding signal worked out at 1.46 enrichment R.

Regarding B23, the binding signal amounted to 5.84 enrichment R.

The molecule B24 returned a binding signal of 0.755 enrichment R.

Regarding B25, the binding signal turned out to be 1.01 enrichment R.

In turn, B26 showed a binding signal of 1.06 enrichment R.
